# Measurements taken from PubChem BioAssay (Tox21).
# Records with an inconclusive call do not appear. Activity calls are given as the source filed them. Calls follow the shape of the dose curve; as a rule, active = well fitted inhibition curve with a large enough effect in the repeat runs; inconclusive = weak or mixed curves, or effect the other way; inactive = no such curve, though single readings can be large or run the other way.
# Target: Nuclear receptor subfamily 1 group I member 3 (Homo sapiens) (UniProt Q14994)
# Sequence (Q14994 whole entry, looked up): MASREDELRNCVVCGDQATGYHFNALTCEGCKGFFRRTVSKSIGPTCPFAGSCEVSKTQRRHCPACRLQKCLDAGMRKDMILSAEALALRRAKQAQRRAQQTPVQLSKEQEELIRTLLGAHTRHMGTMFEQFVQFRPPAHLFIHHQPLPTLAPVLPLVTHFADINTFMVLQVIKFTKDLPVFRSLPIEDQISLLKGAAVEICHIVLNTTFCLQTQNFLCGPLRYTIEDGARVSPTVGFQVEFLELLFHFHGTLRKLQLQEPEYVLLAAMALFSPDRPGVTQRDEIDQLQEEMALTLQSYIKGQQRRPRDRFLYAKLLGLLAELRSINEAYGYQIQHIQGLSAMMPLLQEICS
# Assay: qHTS assay to identify small molecule antagonists of the constitutive androstane receptor (CAR) signaling pathway (AID 1224838);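 also: HepG2 cells stably expressing hCAR with CYP2B6 luciferase reporter stimulated by CITCO; nearly all actives have a fitted effect of over 40% in size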
# Conditions: HepG2-CYP2B6-hCAR luciferase, CITCO-stimulated, 24 h; series mostly up to 92.4 µM; activity, negative = inhibition: at the top concentration
# Outline: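 Read-out: ONE-Glo luciferase luminescence after 30 min at room temperature. HepG2-CYP2B6-hCAR double-stable cells, compounds in 15-point titration plus 50 nM CITCO final, 24 h at 37 C/5% CO2.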
# % is scaled to controls: 0 for no effect and ±100 for the full control effect; potency is read from the fitted curve at half-maximal effect.
Structure (SMILES),Potency,"activity, negative = inhibition"
CSSC,22 µM (active),
Nc1ccc(N=Nc2ccccc2)cc1,,150% (inactive)
Nc1nc(N)nc(Cl)n1,,-23% (inactive)
CCN(CC)C(=O)N[C@@H]1C=C2c3cccc4[nH]cc(c34)C[C@@H]2N(C)C1,,-1.17% [at 42.5 µM] (inactive)
CCC[CH2][Sn]([CH2]CCC)([CH2]CCC)[CH2]CCC,9.69 µM (active),
CNC(=O)CSP(=O)(OC)OC,,-12.1% (inactive)
Clc1cc(Cl)c(-c2cc(Cl)c(Cl)cc2Cl)cc1Cl,,19.9% [at 42.5 µM] (inactive)
CCCCON=O,,-8.97% (inactive)
Cc1cc2c3c(c1)C(c1ccccc1)=N[C@@H](NC(=O)c1ccncc1)C(=O)N3CC2,,14% (inactive)
COc1ccc(Cc2nccc3cc(OC)c(OC)cc23)cc1OC,,61.8% [at 42.5 µM] (inactive)
CCNc1nc(NC(C)C(C)C)nc(SC)n1 (centres undefined),,47.4% (inactive)
O=[N+]([O-])c1cccc2cccc([N+](=O)[O-])c12,,77.4% (inactive)
Cc1ccn2nc(S(=O)(=O)Nc3c(F)cccc3F)nc2n1,,-12.9% (inactive)
O=[N+]([O-])c1ccccc1-c1ccccc1,,19.4% (inactive)
CN1[C@@H]2CC[C@H]1CC(O)C2 (some centres undefined),,6.54% (inactive)
CN,,6.95% (inactive)
O=[N+]([O-])c1ccc(CCl)cc1,,-0.971% (inactive)
CC1CCCC1,,34.1% (inactive)
Oc1ccc([C@H]2CNCc3c2ccc(O)c3O)cc1O,,-5.74% [at 42.5 µM] (inactive)
